# According to PMC4336329 (PLoS ONE, 2015):
# Among all 310,000 compounds or so, about 14,000 (4.5%) showed an effect of 50% or more. Effects have a minus sign here. Many of the other results were omitted from the sample, so strong results are more common in it than they were.
# Target: human ether-à-go-go-related gene (hERG) potassium channel (human, UniProt Q12809)
# Assay: primary screen, population patch clamp on CHO cells stably expressing hERG; higher = less effect of the substance
# 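Further: peak tail current of the secondary pulse compared with the same well before compound.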
# Chain of human ether-à-go-go-related gene (hERG) potassium channel (Q12809 whole entry, looked up): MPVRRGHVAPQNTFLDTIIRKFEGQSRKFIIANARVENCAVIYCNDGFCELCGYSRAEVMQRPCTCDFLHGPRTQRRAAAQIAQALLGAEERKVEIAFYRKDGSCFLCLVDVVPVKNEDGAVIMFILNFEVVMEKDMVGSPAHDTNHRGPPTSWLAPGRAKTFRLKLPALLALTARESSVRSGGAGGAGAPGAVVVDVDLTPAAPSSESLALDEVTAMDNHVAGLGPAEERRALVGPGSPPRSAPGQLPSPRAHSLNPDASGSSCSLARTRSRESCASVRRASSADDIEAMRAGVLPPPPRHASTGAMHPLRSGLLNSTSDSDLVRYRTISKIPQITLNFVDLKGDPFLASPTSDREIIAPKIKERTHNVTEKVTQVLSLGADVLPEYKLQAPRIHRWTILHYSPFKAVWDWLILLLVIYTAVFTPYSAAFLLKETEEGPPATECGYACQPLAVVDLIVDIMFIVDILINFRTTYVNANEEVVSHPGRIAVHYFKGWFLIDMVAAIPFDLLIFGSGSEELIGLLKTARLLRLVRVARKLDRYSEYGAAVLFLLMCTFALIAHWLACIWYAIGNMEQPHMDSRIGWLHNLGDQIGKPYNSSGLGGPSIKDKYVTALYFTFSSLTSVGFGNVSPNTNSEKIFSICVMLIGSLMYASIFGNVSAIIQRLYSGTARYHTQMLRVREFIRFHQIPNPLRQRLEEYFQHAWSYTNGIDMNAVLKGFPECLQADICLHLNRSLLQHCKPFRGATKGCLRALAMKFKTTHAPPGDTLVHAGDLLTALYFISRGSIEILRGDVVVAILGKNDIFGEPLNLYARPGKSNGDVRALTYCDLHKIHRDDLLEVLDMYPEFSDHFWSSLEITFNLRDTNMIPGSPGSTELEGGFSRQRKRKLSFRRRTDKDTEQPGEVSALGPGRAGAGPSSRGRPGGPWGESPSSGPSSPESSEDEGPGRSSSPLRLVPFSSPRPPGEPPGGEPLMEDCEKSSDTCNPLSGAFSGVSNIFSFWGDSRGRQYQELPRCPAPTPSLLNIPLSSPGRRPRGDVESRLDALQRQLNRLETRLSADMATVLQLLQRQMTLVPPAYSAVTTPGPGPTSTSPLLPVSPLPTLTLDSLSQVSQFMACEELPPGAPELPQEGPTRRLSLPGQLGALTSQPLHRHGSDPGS
row,SMILES,"hERG current change (%, negative = inhibition) at 10uM"
1,CCc1ccc(NC(=O)C(=O)NCC2CCCO2)cc1 (stereo not drawn),10%
2,Cc1ccc(N2CCN(C(=O)c3cc(-c4ccc(F)cc4)[nH]c3C)CC2C)cc1 (stereo not drawn),-13.3%
3,O=c1cc(N2CCOCC2)c2ccccc2o1,-13.9%
4,Cc1cc(C)n2nc(CCc3ccccc3)nc2n1,-12.8%
5,CC(C)(C)N/C=C(\C#N)S(=O)(=O)c1ccc(Br)cc1,-10.5%
6,C/C(=N\Nc1nc2ccccc2[nH]1)c1cccs1,-19.2%
7,CCOCCCNC(=S)N1C2CCC1CC(NC(=O)Nc1ccc(C(=O)OCC)cc1)C2 (stereo not drawn),13.7%
8,Oc1ccc(/C=N/N(Cc2ccccc2)c2ccccc2)cc1,35.8%
9,O=S(=O)(c1ccc2c(c1)OCCO2)N1CCC(n2nnc3cc(F)ccc32)CC1,-38.7%
10,Cl.Cn1nnnc1SCCNCc1ccccc1OCc1ccc(Cl)cc1,-53.4%
11,Cc1ccc(NC(=O)CSc2ccc3nnc(-c4cccnc4)n3n2)cc1,-53.1%
12,CCN1C(=O)C2C(C1=O)N1C(c3cccs3)C3C(=O)N(CC)C(=O)C3N1C2c1cccs1 (stereo not drawn),15.7%
13,Cc1cccc(C)c1NC(=O)NCCCN1CCN(c2ccccc2)CC1,-41.1%
14,Cl.OC(CCCCN1CCCCC1)c1ccccc1 (stereo not drawn),-18.1%
15,CCS(=O)(=O)NC(C)C(c1cccs1)N1CCN(c2ccc(F)cc2)CC1 (stereo not drawn),-8.13%
16,CCOc1ccccc1CN1CCC(N2CCC(C(=O)NC3CC3)CC2)CC1,1.53%
17,Cc1cccn2c(=O)c3cc(C(=O)NC4CCCCC4)c(=N)n(CCN4CCOCC4)c3nc12,-87%
18,Cc1nc2sc3c(c2c(=O)o1)CCC3,4.18%
19,COc1cc(NC(=O)C/C(C)=N/NC(=O)C(=O)NC2CCCCC2)c(OC)cc1Cl,-91.2%
20,CCC1(c2ccccc2)NC(=O)N(CC(=O)Nc2cc(Cl)ccc2N2CCOCC2)C1=O (stereo not drawn),-11.2%
21,COC(=O)c1cc(C(=O)NNC(=O)c2ccc3c(c2)OCO3)cc([N+](=O)[O-])c1,-7.98%
22,COc1nc(-c2ccccc2)c2c(c1C#N)CC(C)(C)OC2,-11.2%

row,SMILES,"hERG current change (%, negative = inhibition) at 10uM"
1,COc1ccc([C@H]2CC(=O)C=C(/C=C/c3ccc(C(F)(F)F)cc3)C2)cc1,-62.9%
2,CCN(CC(=O)NCc1ccc(Cl)cc1)C(=O)CN1C(=O)NC(CC)(c2ccccc2)C1=O (stereo not drawn),-6.03%
3,COc1ccc(OC)c(-c2nc(CN3CCCCC3c3cccnc3)c(C)o2)c1 (stereo not drawn),-1.11%
4,Cc1cccc(NC(=O)c2nc[nH]c2C(=O)NCC(=O)OCc2ccccc2)c1,9.54%
5,CCNc1nc(NCC)nc(OCCOC(=O)Nc2ccccc2)n1,-0.811%
6,CCn1c(SCC(=O)N2CCCCC2)nc(O)cc1=O,-7.46%
7,Cc1ccc(C)c(N2CCN(c3nc4ccccc4c(=O)n3Cc3ccccc3)CC2)c1,14.1%
8,O=C(CN1C(=O)c2cccc3cccc1c23)Nc1ccc(S(=O)(=O)N2CCOCC2)cc1,-9.06%
9,COc1ccc(-c2cc(C(=O)N3CCc4ccccc4C3)no2)cc1,-0.668%
10,COc1cc(N2C(=O)CC3(CCCC3)CC2=O)cc(OC)c1OC,4.04%
11,CC1(C)CC(=O)c2cc(N=C/C(C(=O)c3ccccc3)=C(\O)c3ccccc3)c(=O)oc2C1,17.6%
12,O=C(NCCCn1ccnc1)C(Cl)(Cl)Cl,-0.517%
13,CC(C)C(NC(=O)OCc1ccccc1)C(=O)OCC(=O)N1CCCCC1 (stereo not drawn),-7.36%
14,CCC(=O)N1CCc2cc(OC)c(OC)cc2C1COc1ccc(C(=O)OC)cc1 (stereo not drawn),-1.37%
15,CCOc1ccc(C(C(=O)NC2CCCCC2)N(CCOC)C(=O)c2snc(C(N)=O)c2N)cc1 (stereo not drawn),-47.5%
16,O=C(NC1CCCC1)C(c1cccnc1)N(C(=O)c1csnn1)C1CCCC1 (stereo not drawn),13%
17,CC(NC(=O)c1cnc2n(c1=O)CCS2)c1ccccc1 (stereo not drawn),3.42%
18,O=C(Cn1ncc2c3ccccc3n(Cc3ccc(F)cc3)c2c1=O)N1CCN(c2ncccn2)CC1,-16.2%
19,O=C(CSc1nc2ncccc2[nH]1)NC1CCCC1,7.42%
20,O=C(c1ccco1)N1CCN(Cc2nc3ccccc3c(=O)n2-c2ccc(F)cc2)CC1,-18.8%
21,Cc1sc2ncn(CC(=O)NCc3ccco3)c(=O)c2c1-c1ccccc1,-11.8%
22,CC(=O)c1ccc2noc(-c3cccc(F)c3)c2c1,2.79%

row,SMILES,"hERG current change (%, negative = inhibition) at 10uM"
1,N#Cc1c(SCC(=O)Nc2nc3ccccc3s2)sc2c(O)cc(=O)[nH]c12,20.7%
2,Cc1ccc2nc(SCC(=O)NC3CCCCC3)nc(=O)n2c1,-14.5%
3,CC1CN(S(=O)(=O)c2ccc(F)cc2)CN1C(=O)N1CCOCC1 (stereo not drawn),17.6%
4,O=C(NN1C(=O)C2C3c4ccccc4C(c4ccccc43)C2C1=O)c1ccc(Cl)cc1 (stereo not drawn),-8.19%
5,Cc1nn(CCOc2ccccc2)c(=O)n1-c1ccc(Cl)cc1,-3.66%
6,Cc1nc(N2CCN(C(=O)c3ccco3)CC2)c2oc3ccccc3c2n1.Cl,-54.8%
7,COc1ccc(CNC(=O)CN(Cc2ccccc2)S(=O)(=O)c2ccc(Cl)cc2)cc1,-61.7%
8,CC(CCc1ccccc1)N1CCN(C)CC1 (stereo not drawn),-20.4%
9,COCCCNC(=O)c1cccn2c(=O)c3cc4ccccc4cc3nc12,-42.2%
10,CCOC(=O)CSCC(=O)N1N=C(c2cccs2)CC1c1ccc(F)cc1 (stereo not drawn),-34.1%
11,O=C(CNC(=O)c1ccc(S(=O)(=O)N2CCCC2)cc1)N/N=C/c1c(Cl)cccc1Cl,6.64%
12,CCOC(=O)N1CCN(C(=O)CN(Cc2ccc(Cl)cc2)S(=O)(=O)c2ccccc2)CC1,-70.1%
13,CN(Cc1nc(-c2cccc(Cl)c2)no1)C1CCOCC1,-22.7%
14,O=C(Nc1ccc(-c2ccccc2)cc1)c1ccc2c(c1)S(=O)(=O)c1ccccc1C2=O,7.7%
15,CCS(=O)(=O)CCSC(=N)N.Cl,-53.3%
16,CCN1C(=O)N[C@H](c2ccccc2)C(C(C)=O)=C1C,8.38%
17,CN(C)S(=O)(=O)c1ccc(Cl)c(NC(=O)CSc2nc3ccccc3c(=O)n2CCCN2CCOCC2)c1,-73.9%
18,CC(C)C[C@H](NC(=O)[C@H](Cc1ccccc1)n1c(=O)[nH]c2ccccc2c1=O)C(=O)N1CCC[C@H]1C(=O)O,6.16%
19,Cc1nn2c(NCCN(C)C)c3c(nc2c1-c1ccccc1)CCC3,-26.7%
20,O=C(CSc1nnc(-c2ccccc2F)n1C1CC1)NC(=O)c1cccc([N+](=O)[O-])c1,-52.8%
21,Cc1cc(-c2ccccc2)n(-c2ccc(C(=O)N3CCN(c4ncccn4)CC3)cc2)n1,-56.4%
22,Cc1cc(=O)[nH]c(SCC(=O)NCCOc2ccccc2)n1,1.39%

row,SMILES,"hERG current change (%, negative = inhibition) at 10uM"
1,c1ccc(Cn2cc(CN3CCCO3)c(-c3ccc4c(c3)OCO4)n2)cc1,15.9%
2,CCCn1c(=O)c(C(=O)NCc2ccccn2)c(O)c2ccccc21,-11.1%
3,Cc1ccc(C)c(N2CCN(C(=O)c3ccc4nsnc4c3)CC2)c1,-1.44%
4,Nc1c2c(nc3ccccc13)CCC2.O=C(O)/C=C/C(=O)O,-18.2%
5,Nc1ccc(O)cc1C(=O)OCC(=O)c1ccc(C2CCCCC2)cc1,8.51%
6,Cc1cc(NCCC(C)C)n2nc(C)c(-c3ccccc3)c2n1,1.03%
7,CC1CCN(CCCNC(=O)CCNC(=O)Cn2cnc3ccccc3c2=O)CC1,20.5%
8,COc1ccc(CN(C)CC2CCCN(CCc3ccccc3C)C2)cc1O (stereo not drawn),-53.8%
9,Cc1ccccc1CCNCc1ccc(Br)cc1,-53.6%
10,O=S(=O)(Nc1cccc2ccccc12)c1cccc2nonc12,3.98%
11,CCN(CC)S(=O)(=O)c1ccc(C(=O)NCc2nnc(SCC(=O)OC)n2C)cc1,-1.87%
12,CC1CCCCC12NC(=O)N(CC(=O)NCCc1ccc(F)cc1)C2=O (stereo not drawn),-19.7%
13,COc1ccc(NC(=O)c2cc3c(=O)n4ccccc4nc3n2C)c(OC)c1,2.99%
14,Cc1cc(C)c(S(=O)(=O)N2CCN(C(=O)C3CCCO3)CC2)c(C)c1 (stereo not drawn),-17.1%
15,COc1cc(OC)nc(NC(=O)CSc2nc3ccccc3[nH]2)n1,-1.61%
16,CN(C)S(=O)(=O)c1cccc(NC(=O)COC(=O)c2cn(-c3ccccc3)nc2-c2ccccc2)c1,12.3%
17,CC/C(=N/NC(=O)CCC(=O)Nc1ccccc1OC)c1ccccc1,-1.67%
18,CC1CCCC(C)N1CCCNC(=O)c1ccc2nc(N3CCCCC3)sc2c1 (stereo not drawn),-38%
19,Cc1cc(OCc2cc(C(=O)N3CCC(Oc4cccnc4)CC3)no2)cc(C)c1Cl,9.06%
20,CCOC(=O)N1CCC(Nc2c(N3CCN(c4cccc(C(F)(F)F)c4)CC3)c(=O)c2=O)CC1,-76.8%
21,C=CCn1c(SCC(=O)NCC(c2ccccc2)N(C)C)nnc1C1CCCCC1 (stereo not drawn),8.62%
